Bioassay records: PubChem, National Center for Advancing Translational Sciences (NCATS)
DRD3 antagonist: antagonists of human D3 dopamine receptor; P35462; D3R cells, DiscoveRx beta-arrestin luminescence, antagonist mode; hits give low values; max response, negative = inhibition, %; hit rate 2.5% among 360,000; AID 652054; in the data active means max response below about -50%; inconclusive means no clear call, values can overlap the other calls; further: on the % scale 0 is the no-effect control and ±100 the full control effect
Target sequence (P35462 whole entry, looked up): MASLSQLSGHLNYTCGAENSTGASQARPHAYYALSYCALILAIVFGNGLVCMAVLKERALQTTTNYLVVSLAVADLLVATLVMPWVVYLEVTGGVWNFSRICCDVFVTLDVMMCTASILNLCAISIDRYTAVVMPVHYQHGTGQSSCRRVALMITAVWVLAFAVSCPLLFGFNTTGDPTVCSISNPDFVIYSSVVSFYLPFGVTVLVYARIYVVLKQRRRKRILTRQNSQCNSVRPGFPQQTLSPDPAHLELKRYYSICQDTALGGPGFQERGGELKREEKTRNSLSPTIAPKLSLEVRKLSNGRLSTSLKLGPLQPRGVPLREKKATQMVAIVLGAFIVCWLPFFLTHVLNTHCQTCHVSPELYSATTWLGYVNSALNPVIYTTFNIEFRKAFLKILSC
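Cells plated overnight at 1500 cells/well, then exposed to library compounds with dopamine controls for 90 minutes at 37 degrees C. DiscoveRx reagent added for 30–60 minutes at room temperature; luminescence read, quantitative HTS format.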
Akt phos inh: inhibitors of Akt phosphorylation; Neuro2A IGF-stimulated pAkt S473 HTRF, 20 min; hits give low values; activity change, % for hits at 50 µM; hit rate 0.32% among 360,000; AID 651550; in the data active means activity change below about -80%; inconclusive means mostly about -51% to -80%; further: on the % scale 0 is the no-effect control and ±100 the full control effect
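Neuro2A cells in DMEM with 0.5% FBS, overnight at 37 deg C, given compound at single 50 µM final, then IGF (6 nM final) for 20 min at 37 deg C. Lysed; phospho-Akt Ser473 by HTRF after 24 h, 665/615 ratio.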
D3 ag: agonists of human D3 dopamine receptor | P35462 | D3R DiscoveRx beta-arrestin cells, luminescence, 90 min | max activation, % | hit rate 0.58% among 410,000; in the data active means max activation above about 30%; further: 0% is about no effect
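Agonist mode: compounds and dopamine controls were applied to plated cells for 90 min at 37 degrees C after an overnight attachment at 1500 cells/well. Luminescent read-out followed 30 - 60 minutes at room temperature with DiscoveRx detection reagent.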
RGS4 inhibitor: human RGS4 inhibition | hit rate 0.039% among 390,000 | Potency, µM (highest dose often 114 µM), without a hit: top-dose activity change, negative = inhibition, usual class: inhibitors | Transcreener GDP fluorescence polarization, RGS4-accelerated GTP hydrolysis | P49798; active means well fitted inhibition curve with a large enough effect; inconclusive means small, poorly fitted or top-dose-only effect; inactive means no such curve, though single readings can be large or run the other way; further: potency means the concentration at half of the fitted maximal effect; on the % scale 0 is the no-effect control and ±100 the full control effect; nearly all actives have a fitted effect of over 75% in size
Target sequence (P49798 whole entry, looked up): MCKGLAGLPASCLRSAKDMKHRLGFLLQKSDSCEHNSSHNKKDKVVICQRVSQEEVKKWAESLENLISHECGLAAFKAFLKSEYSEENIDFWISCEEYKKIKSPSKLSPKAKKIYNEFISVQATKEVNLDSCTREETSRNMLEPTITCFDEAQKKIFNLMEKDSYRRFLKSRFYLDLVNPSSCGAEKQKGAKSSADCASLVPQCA
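MLSMR compounds (23 nl, pin-transferred) preincubated 10 min at room temperature with a 500nM (2x) first reagent, then RGS4 at 900nM (2x) plus Transcreener GDP mix added; fluorescence polarization (620/688 nm) read before and after 90 min at 30 °C.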
PI4K2A block: inhibitors of human PI4K2A. Q9BTU6. purified PI4K2A, ADP-Glo luminescence, 1 h; hits give low values. activity change, negative = inhibition, % at 76.9 µM. hit rate 0.13% among 420,000. AID 1346378; in the data active means activity change below about -50%; inconclusive means mostly about -30% to -49%;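 further: -100% = wells without enzyme as full effect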
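PI4K2A activity was measured by ADP-Glo luminescence: enzyme (4 ug/mL stock) and phosphatidylinositol (1.2 mM stock) in Tris pH 7.5/MgCl2/EGTA/Triton X-100 buffer were reacted with ATP (300 microM stock) for one hour at ambient temperature.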
LDHA block: blocks human lactate dehydrogenase A; purified LDHA, NADH/diaphorase-resazurin fluorescence; hits give low values; AID 1347041; hit rate 0.15% among 480,000; activity change, % (values are at about 110 or 230 µM); P00338; in the data active means activity change below about -30%; inconclusive means mostly about -25% to -30%;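 further: plate controls were DMSO wells for no effect and wells without enzyme for full effect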
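Human LDH5 (2 nM) was incubated with 0.06 mM NADH and 0.2 mM pyruvate for 5 min at room temperature in Tris pH 7.4. Remaining NADH was coupled through diaphorase/resazurin, and resorufin fluorescence was read at 0 and 20 min.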
* = called active by the depositor; i = inactive; ? = inconclusive; . = no result given; ! = a repeat was not active; [ ] = another dose, or the depositor's remark. Most compounds without a hit are left out; they make up all but 2.8% or so of the library.

SMILES | DRD3 antagonist | Akt phos inh | D3 ag | RGS4 inhibitor | PI4K2A block | LDHA block
C=CCNC(=S)NC(=O)c1ccc(C)c(Br)c1 | 19.4 | i | -1.5 | -4.2%[11.4 µM] | -1.4 | -2.7
COP(=O)(OC)c1nc(-c2ccco2)oc1NCc1ccc(C)cc1 | . | . | . | . | . | 5.7
CCc1c(C(=O)/C=C/c2cccc(C#N)c2)oc2ccccc12 | . | . | . | . | . | 4.9
Cn1c(Cn2c(=O)sc3ccccc32)nnc1SCC(=O)NCc1ccc(F)cc1 | -15.8 | i | -0.8 | -7.6% | 0.5 | -2.5
CCOC(=O)CC(=O)c1cc(OC)c(OC)c(OC)c1 | -9.8 | -106.0%* | 4.5 | -6.1% | 3.7 | -2.1
NC(=O)NNC1=Nc2cccc3cccc1c23 | 3.3 | i | -9.2 | -6.9% | 6.0 | 7.0
CCOC(=O)CC1=C(C(=O)OCC)C(c2ccncc2)C(C#N)=C(N)O1 (configuration not stated) | 5.0 | -116.4%* | 3.4 | 0.7% | 14.9 | -6.1
CC1CCc2c(nc3nc[nH]n3c2=O)C1 (configuration not stated) | -53.1* | -102.0%* | 3.3 | 17.2% | -0.6 | -6.7
CC[C@@H](C)[C@@H]1CN([C@@H](C)CN2CCC[C@H]2CN2C(N)=NC[C@@H]2Cc2ccccc2)C(=N)N1CCCC1CCCC1 | -1.0 | i | -35.5 | 15.1% | -4.9 | 0.8
COc1ccc(C)cc1CCNC(=O)c1ccc(NC(=O)CC2SC(N3CCCC3)=NC2=O)cc1 (configuration not stated) | . | . | . | . | . | 12.9
Cc1c(C(=O)CSc2nnc(C3CC3)n2C2CC2)sc2ccccc12 | . | . | . | . | . | 5.3
O=C(O)c1ccccc1N=Nc1ccc(O)cc1 | -71.0* | i | -51.6 | -36.2% | -4.7 | -2.8
Cc1cc(Cl)ccc1NC(=O)CCC(=O)N/N=C/c1cc([N+](=O)[O-])ccc1O | -55.9* | i | -6.9 | -18.6% | 0.1 | -1.4
COC(=O)c1cc(Br)ccc1NC(=O)Nc1ccccc1 | 16.5 | i | -8.6 | 14.2% | -3.0 | -6.0
Cc1[nH]c(C(=O)NCCc2ccc(F)cc2)c(C)c1C(=O)OC(C)C | . | . | . | . | . | 4.9
N#CC(C#N)=c1ccc2c(c1)NC1(CCCCC1)N=2 | -77.9* | i | -22.0 | ? | ? | 15.6
O=C(N/N=C/c1ccc(Br)cc1)c1ccc(Br)o1 | -17.8 | i | -12.3 | -41.8% | 5.7 | -31.7*
CC(=O)N1CCN(Cc2cc(=O)oc3cc(C)c(C)cc23)CC1 | -80.0* | i | -4.2 | . | 0.5 | -10.2
COc1ccc(CSc2nc(C)cc(=O)[nH]2)cc1Br | -83.9* | i | -10.8 | -14.4% | -9.1 | 0.8
COc1ccc(CCNC(=O)c2cccc(N3C(=O)CCS3(=O)=O)c2)cc1OC | . | . | . | . | . | 11.3
Cc1cc2oc(=O)cc(CSc3ncn[nH]3)c2cc1C | . | . | . | . | . | -8.3
N#Cc1ccccc1Cn1cc(/C=N/Nc2ccc([N+](=O)[O-])cn2)c2ccccc21 | -52.4* | i | -9.6 | -29.6% | -6.4 | -3.1
COc1cc(/C=C/C(=O)OCC(=O)N2CCC(C)CC2)ccc1O | -20.7 | i | -9.9 | -16.8% | 1.7 | -4.0
Cc1cc(C)c2c(=O)[nH]c(SCc3ccccc3C)nc2n1 | -66.2* | i | -4.5 | -4.7% | -21.7 | -7.2
CC(C)(C)c1nn(-c2ccccc2)c2[nH]c(=O)c(CNc3ccc4c(c3)OCCO4)cc12 | -74.7* | i | -46.4 | -33.2% | -3.8 | 3.9
SMILES | DRD3 antagonist | Akt phos inh | D3 ag | RGS4 inhibitor | PI4K2A block | LDHA block
Cc1cc(N2CCCCCC2)nc(-c2ccccc2O)n1 | -4.0 | -90.9%* | -7.9 | -5.8% | -3.3 | 0.1
COc1cccc(OC)c1C(=O)OCc1ccccc1C#N | . | . | . | . | . | 1.0
Cc1cccc(/C=C/C(=O)O)c1 | . | . | . | . | . | 0.2
Cc1ccc(S(C)(=O)=O)cc1NCc1c(F)cccc1Cl | . | . | . | . | . | 4.6
O=S(=O)(Nc1cccc2ncccc12)c1cccs1 | -68.6* | i | -19.2 | 4.5% | -4.8 | 15.0
CC(C)Oc1ccc(C(=O)N/N=C/c2ccc(-c3ccc(S(=O)(=O)Nc4ncccn4)cc3)o2)cc1 | -54.5* | i | 5.1 | -6.7% | -8.2 | -9.4
COc1ccc(-n2nnnc2C(CCc2ccccc2)N2CCN(C/C=C/c3ccccc3)CC2)cc1 (configuration not stated) | -76.1* | i | -17.5 | . | -0.4 | -11.9
CC(C)(C)c1noc(CCC(=O)Nc2ccccn2)n1 | . | . | . | . | . | 8.9
CCN(Cc1nc2cc(Cl)ccc2c(=O)[nH]1)C(=O)c1cc(Cl)c2c(c1)OCO2 | . | . | . | . | . | 2.4
Cc1[nH]c(C)c(S(=O)(=O)Nc2ccccc2Cl)c1C(=O)N1CCCC1 | -5.8 | i | 2.4 | -10.4%[56.9 µM] | 0.3 | -7.9
CCN(CC)CCCNC(=O)c1cc(-c2ccc(OC)cc2)nc2ccccc12 | . | . | . | . | . | 5.2
COc1ccccc1NC(C)=[N+](C)CCNS(=O)(=O)c1ccc(Cl)cc1 | 6.7 | i | 1.1 | -14.4% | -3.1 | -73.7*
Cc1nn(-c2ccccc2)c2sc(C(=O)n3cccn3)cc12 | ? | i | -11.4 | -24.5% | -1.7 | -4.7
CCN(CC)c1ccc2c(C)c(CN3CCOCC3)c(=O)oc2c1 | -75.2* | i | -6.1 | -9.9% | -0.5 | -2.8
Cc1ccc(-c2cc(C(=O)OCC(=O)NC34CC5CC(CC(C5)C3)C4)c3ccccc3n2)o1 | . | . | . | . | . | 10.2
S=c1[nH]nc(-c2ccccc2)n1C1C=CCCC1 (configuration not stated) | -54.9* | i | -3.1 | -23.1% | -3.1 | -3.8
NCCNC(=O)c1ncsc1-c1cccc(F)c1 | -52.4* | i | -33.1 | -7.0%[56.9 µM] | 2.6 | -7.3
CCCCn1c(N2CCN(CC(N)=O)CC2)nc2c1c(=O)[nH]c(=O)n2C | . | . | . | . | . | 4.2
CCN(CC)C(=O)Cn1cc(S(=O)(=O)CC(=O)Nc2ccc(F)cc2)c2ccccc21 | 0.4 | i | 6.0 | -16.6% | -1.7 | 1.2
CC[C@@H](C)[C@@H]1CN([C@@H](C)CN2CCC[C@H]2CN2C(N)=NC[C@@H]2Cc2ccccc2)C(=N)N1CCc1ccc(Cl)c(Cl)c1 | -66.2* | i | -47.6 | -16.3% | -0.5 | -11.6
CC(N=Cc1cc([N+](=O)[O-])ccc1O)c1ccccc1 (configuration not stated) | -52.0* | i | -4.5 | 18.9% | -7.0 | -1.6
COc1ccc(-c2nc3ccccc3c(=O)o2)cc1OC | 3.7 | -118.7%* | 1.2 | -38.1% | -2.6 | -8.7
Cn1cc(CNC(=O)Nc2ccc3c(c2)OCO3)cn1 | 20.0 | -105.9%* | 1.0 | -3.9% | 0.3 | -3.4
